PubChem BioAssay (Tox21)
Values without a mark were called inactive. Active and inactive are the calls of the source. Calls come from the whole dose curve; as a rule, active = well fitted curve in the direction sought with a large enough effect in the repeat runs; inconclusive = weak or mixed curves; inactive = flat fitted curve, though single readings scatter.
% is set by controls: 0 for no effect and ±100 for the full control effect.

Assay: qHTS assay to test for compound auto fluorescence at 590 nm (red) in HepG2 cell free culture (AID 720684)
Details: cell-free medium autofluorescence, red 540/590 nm; series mostly up to 91.3 µM
Source text: U.S. Tox21 Program National Center for Advancing Translational Sciences [NCATS] NIH Chemical Genomics Center [NCGC] U.S. Environmental Protection Agency [EPA] National Institutes of Environmental Health Sciences [NIEHS] National Toxicology Program [NTP] U.S. Food and Drug Administration [FDA] Tox21 Assay Overview: Compound auto fluorescence often interferes with screening of the compound library against various biological targets and signaling pathways. Some of these compounds may have fluorophoric properties. Such properties may interfere with the assay outputs resulting in false positives and/or negatives. To decrease such complications and ensure the compound activities are relevant in terms of biological response, the Tox21 10K compound library was screened for auto fluorescence. From the fluorophores used as reporter signals in our screening assays, the auto fluorescence equivalencies of compounds against three fluorophores have been evaluated: Triamterene, Fluorescein and Rose Bengal sodium for blue, green and red fluorescence, respectively. The fluorescence intensities were measured using Excitation/Emission wavelengths at 405/460nm, 485/535nm and 540/590nm for blue, green and red labels, respectively. This assay includes the red fluorescence data.
Tox21 Assay Protocol Summary: 5 uL of culture medium (MEM containing 10% FBS) per well was dispensed into black wall/clear bottom 1536-well plates using a Multidrop Combi Dispenser (ThermoFisher Scientific, Waltham, MA). After 23 nL compound or DMSO vehicle was transferred into assay plate by a pintool work station (Kalypsys, San Diego, CA), fluorescence intensities in the assay plates were measured by an Envision (PerkinElmer, Shelton, CT) plate reader using three labels for measuring blue, green and red fluorescence at […] 460, 535 and 590nm respectively.
In the case of `O=C(N[C@H]1CN2CCC1CC2)c1ccc2c(c1)OCCO2`, the outcome was “inactive”. For `C[N+](C)(C)CC1CO1` (stereo not given), the outcome was “inactive”. With `SCc1ccccc1` the outcome was “inactive”. In the case of `CCCCCCCCn1sccc1=O`, the outcome was “inactive”. With `C[C@]12CC[C@H]3[C@@H](CCC4=CC(=O)CC[C@@H]43)[C@@H]1CC[C@@H]2OC(=O)CCc1ccccc1` the outcome was “inactive”. With `O=C(O)c1cc(I)cc(I)c1I` the outcome was “inactive”. For `CC(C)c1ccc(OP(=O)(Oc2ccc(C(C)C)cc2)Oc2ccc(C(C)C)cc2)cc1`, the outcome was “inactive”. With `Nc1cccc2ccccc12` the outcome was “inactive”. For `CN[C@@H](C)[C@H](O)c1ccccc1`, the outcome was “inactive”. In the case of `CCC1(CC)C(=O)NC(=O)NC1=O`, the outcome was “inactive”. For `Cc1cnc(C2=NC(C)(C(C)C)C(=O)N2)c(C(=O)O)c1` (stereo not given), the outcome was “inactive”. With `Nc1cc(Cl)cc(C(=O)O)c1Cl` the outcome was “inactive”. For `CCC(C)Cl` (stereo not given), the outcome was “inactive”. With `CC(C)(C#N)C(C)(C)C#N` the outcome was “inactive”. With `Cc1ccc2c(C)cccc2c1` the outcome was “inactive”. For `COP(=O)(OC)OC(Br)C(Cl)(Cl)Br` (stereo not given), the outcome was “inactive”. In the case of `OCCSSCCO`, the outcome was “inactive”. For `CCCCC1C(=O)NC(=O)N(C2CCCCC2)C1=O` (stereo not given), the outcome was “inactive”. With `C=CCOCC1CO1` (stereo not given) the outcome was “inactive”. In the case of `C[C@H](N)[C@H](O)c1ccc(O)c(O)c1`, the outcome was “inactive”. In the case of `O=C([O-])c1ccccn1.O=C([O-])c1ccccn1.O=C([O-])c1ccccn1.[Cr+3]`, the outcome was “inactive”. In the case of `OC[P+](CO)(CO)CO`, the outcome was “inactive”. With `CCCCC#N` the outcome was “inactive”. With `CCC1(CCC(C)C)C(=O)NC(=O)NC1=O` the outcome was “inactive”. With `NCCc1cc(O)c(O)cc1O` the outcome was “inactive”. In the case of `N#CC1(N=NC2(C#N)CCCCC2)CCCCC1`, the outcome was “inactive”. With `CC(C)[C@@H](C(=O)O[C@@H](C#N)c1cccc(Oc2ccccc2)c1)c1ccc(Cl)cc1` the outcome was “inactive”. With `CCCN(CCC)c1c([N+](=O)[O-])cc(C(C)C)cc1[N+](=O)[O-]` the outcome was “inactive”. For `CCCN(CCOc1c(Cl)cc(Cl)cc1Cl)C(=O)n1ccnc1`, the outcome was “inactive”. For `O=C(Cc1ccccc1)c1ccccc1`, the outcome was “inactive”. For `CCOP(=O)(O)C(N)=O`, the outcome was “inactive”. With `CC(C)(C)N(NC(=O)c1ccc(Cl)cc1)C(=O)c1ccccc1` the outcome was “inactive”. For `CCCCOC(=O)CCC(=O)OCCCC`, the outcome was “inactive”. With `CC(Cc1ccccc1)NCc1ccccc1Cl` (stereo not given) the outcome was “inactive”. With `O=C1CC[C@@]2(O)[C@H]3Cc4ccc(O)c5c4[C@@]2(CCN3CC2CC2)[C@H]1O5` the outcome was “inactive”. In the case of `CCN(C(C)=O)c1cccc(-c2ccnc3c(C#N)cnn23)c1`, the outcome was “inactive”. In the case of `C#C[C@]1(O)CC[C@H]2[C@@H]3CCC4=CC(=O)CCC4=C3C=C[C@@]21CC`, the outcome was “inactive”. `CCCCCCCCCCCCN=C(N)N` gave a fluorescence, % of Rose Bengal of 0.0947% [at 3.72 µM]. With `c1ccc2sc(SNC3CCCCC3)nc2c1` the outcome was “inactive”. With `COc1cc(C[C@@H](C)N)c(OC)cc1Br` the outcome was “inactive”.
